FMDV antiviral: blocks foot and mouth disease virus; FMDV antiviral cell-based qHTS; Potency, µM (titrated, usually from 57.9 µM), usual class: inhibitors; hit rate 1.2% among 410,000; AID 1159524; calls by dose curve; tested in HEK293T cells; also: read-out not given here; nearly all actives have a fitted effect of over 45% in size
MARV entry inh: inhibitors of Marburg virus binding or cell entry | Potency, µM (series often up to 37.8 µM), actives largely listed as inhibitors | AID 540276 | Marburg virus pseudotyped entry inhibition, cell reporter | hit rate 1.8% among 300,000; calls by dose curve; tested in HEK293 cells
HCMV inh: inhibitors of human cytomegalovirus. activity change, negative = inhibition, % at 57.5 µM. hit rate 4.5% among 410,000. AID 1259415. HFF cells, HCMV-luciferase reporter, 72 h; stronger effect = lower value; in the data active = activity change below about -60%; inconclusive = no clear call, values can overlap the other calls; inactive = above about -39%
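Cell-based, HFFs, 1000 cells/well, 16 h 37C; cpds in DMSO + HCMV-luc, MOI 1 PFU/cell; 72 h 37C; OneGlo luminescence after 5 min RT; norm. to buffer vs Salinomycin 10uM.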
LASV entry inh: Lassa virus entry inhibition; Lassa virus pseudotype entry inhibition, cell reporter; Potency, µM (highest dose often 37.9 µM), hits mostly inhibitors; hit rate 1.2% among 300,000; AID 540256; calls by dose curve; tested in HEK293 cells; also: nearly all actives have a fitted effect of over 50% in size
Of the large screens only hits and unclear results are named; the others gave an inactive call. Most compounds without a hit are left out; they make up all but 6.2% or so of the library.

COC(=O)c1ccc(CN2CCN(Cc3ccc(C(=O)OC)o3)CC2)o1	none
CCC1(C2CCN(C(=O)c3cc(C)cc(C)c3)CC2)NC(=O)N(CCc2scnc2C)C1=O (stereo not given)	none (no result: MARV entry inh, HCMV inh, LASV entry inh)
CCc1cccc(NC(=O)Cc2ccc(OC)c(OC)c2)c1	FMDV antiviral inconclusive, MARV entry inh inconclusive, HCMV inh -82, LASV entry inh inconclusive
COc1ccc(OCCn2c(=N)n(CCO)c3ccccc32)cc1	MARV entry inh inconclusive
O=C(C(=O)N1CCC(c2ccccc2)CC1)c1ccc(F)c(F)c1	HCMV inh -62 (no result: MARV entry inh, LASV entry inh)
CC(C)CN1CC2(CCN(C(=O)c3csnn3)CC2)C1	none (no result: MARV entry inh, HCMV inh, LASV entry inh)
CCNc1ccc(Br)cc(C(=O)/C=C/c2ccc(Cl)cc2Cl)c1=O	FMDV antiviral inconclusive, MARV entry inh inconclusive, HCMV inh -103, LASV entry inh inconclusive
O=C(c1ccc2c(c1)C(=O)NC2=O)c1ccc2c(c1)C(=O)NC2=O	none (no result: FMDV antiviral, MARV entry inh, LASV entry inh)
COc1ccc(C(=O)NCCc2csc(-c3ccc(Cl)cc3)n2)c(OC)c1	FMDV antiviral inconclusive (no result: MARV entry inh)
O=C1CCc2cc(S(=O)(=O)N3CCC(C(=O)NCCC4=CCCCC4)CC3)ccc2N1	HCMV inh -99 (no result: MARV entry inh, LASV entry inh)
Cc1ccc(-c2nnc(Nc3cccc(Cl)c3)c3ccccc23)cc1S(=O)(=O)N1CCCCC1	none (no result: MARV entry inh)
Cc1cc(-c2ccc(S(=O)(=O)Nc3cccc(C)c3C)s2)on1	LASV entry inh inconclusive (no result: MARV entry inh)
O=C(CSc1nnc(-c2ccncc2)o1)NCc1ccccc1	HCMV inh -89.7
CNCC(O)Cn1c2c(c3ccccc31)CCCC2 (stereo not given)	MARV entry inh inconclusive
COc1ccc(CCNc2cc(N3CCN(C(=O)c4ccccc4F)CC3)ccc2[N+](=O)[O-])cc1OC	FMDV antiviral 3.5µM, MARV entry inh inconclusive, HCMV inh -97, LASV entry inh inconclusive
COc1ccc(C(=O)c2sc(NC(C)C)nc2N)cc1OC	HCMV inh inconclusive
CC(C)C[C@@H]1NC(=O)[C@H](CCCN)NC(=O)[C@H](C(C)C)NC(=O)[C@@H]2CCCN2C(=O)[C@@H](Cc2ccccc2)NC(=O)[C@H](CC(C)C)NC(=O)[C@H](CCCN)NC(=O)[C@H](C(C)C)NC(=O)[C@@H]2CCCN2C(=O)[C@@H](Cc2ccccc2)NC1=O	FMDV antiviral 6.31µM (no result: MARV entry inh, HCMV inh, LASV entry inh)
CCCn1c2c(c(O)c(C(=O)NCCCN(CC)CC)c1=O)CCCC2	MARV entry inh 10µM
CCOc1cccc(C(=O)Nc2ccc3oc(-c4ccc(C(C)(C)C)cc4)nc3c2)c1	FMDV antiviral inconclusive (no result: MARV entry inh)
CC(C)C(=O)N1CCC1(C)C(=O)Nc1ccc2cn[nH]c2c1 (stereo not given)	none (no result: MARV entry inh, LASV entry inh)
O=C1C(n2ccc3ccccc32)c2cc(OC(F)(F)F)ccc2N1Cc1ccc(C(F)(F)F)cc1 (stereo not given)	HCMV inh -89 (no result: FMDV antiviral, MARV entry inh, LASV entry inh)
CC1CC(C)CN(c2ccc(C(=O)NCc3ccc4c(c3)OCO4)cc2[N+](=O)[O-])C1 (stereo not given)	MARV entry inh inconclusive, HCMV inh -62
CCCCc1ccc(NC(=O)N2CCN(c3cc(C)nc4ccccc34)CC2)c(C)c1	FMDV antiviral 35.5µM (no result: MARV entry inh, HCMV inh, LASV entry inh)
COCCOC(=O)C1=C(C)NC(=O)NC1c1ccc(-c2ccc(F)cc2)o1 (stereo not given)	HCMV inh inconclusive
CCCSc1oc(-c2cccs2)nc1S(=O)(=O)c1ccc(C)cc1	none
COc1ccc(/C=C2\SC(=S)N(CCCC(=O)Nc3ccc(O)cc3)C2=O)cc1	HCMV inh active (no result: MARV entry inh, LASV entry inh)
COc1cccc(C2CC(c3ccc(Br)cc3)=NN2C(=O)c2ccncc2)c1OC (stereo not given)	FMDV antiviral inconclusive, MARV entry inh inconclusive, LASV entry inh inconclusive
O=C(O)Cc1c(C(=O)O)nnn1-c1ccc(Cl)cc1Cl	HCMV inh -66 (no result: MARV entry inh, LASV entry inh)
CC(C)(C)c1ccc(-c2nc(NCc3cccnc3)c3ccccc3n2)cc1	MARV entry inh inconclusive, HCMV inh -72.0, LASV entry inh inconclusive
O=C(O)c1cccc2c1C(=O)c1ccc(-c3ccc(F)cc3F)cc1S2(=O)=O	HCMV inh -61 (no result: MARV entry inh, LASV entry inh)
COc1ccc(N2CCN(C(=O)Cc3coc4cc(C)ccc34)CC2)cc1	none
CC(=O)c1ccc(NC(=O)Cn2cc(S(=O)(=O)Cc3cccc(Cl)c3)c3ccccc32)cc1	none (no result: MARV entry inh)
COc1ccc(CN2CCC(n3cc(C(=O)N4CCCC4)nn3)CC2)c(OC)c1C	none (no result: MARV entry inh, HCMV inh, LASV entry inh)
COc1ccccc1N1CCN(CCCCCCOc2ccc(F)cc2)CC1	FMDV antiviral inconclusive, MARV entry inh 18µM, HCMV inh inconclusive, LASV entry inh inconclusive

Screening results deposited in PubChem BioAssay by National Center for Advancing Translational Sciences (NCATS).
